# The entries come from a sample that favours the strongest signals as a whole.
# What was measured:
# Assay in all cases: glycan array binding signal (z-score within array); higher = stronger binding
# Settings in all cases: glycan notation: IUPAC condensed, linker removed
# [1] = biological target: Fuc(a1-2)Gal(b1-3)GlcNAc6S
# Procedure, shortened: (§1)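 The binding signal is a Z-score computed within each array. Data were drawn from 3228 arrays in the Consortium for Functional Glycomics database, restricted to those with a known protein sequence. Scores were averaged over arrays of the same protein sequence at different concentrations or buffers, and over linkers, and negative values can be taken as non-binding.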
# [2] = biological target: Fuc(a1-2)Gal(b1-3)[Fuc(a1-4)]GlcNAc(b1-2)Man(a1-3)[Fuc(a1-2)Gal(b1-3)[Fuc(a1-4)]GlcNAc(b1-2)Man(a1-3)]Man(b1-4)GlcNAc(b1-4)GlcNAc
# Procedure, shortened: as §1
# [3] = biological target: Fuc(a1-2)Gal(b1-4)[Fuc(a1-3)]GlcNAc(b1-3)GalNAc
# Procedure, shortened: as §1
# [4] = biological target: Fuc(a1-2)[Gal(a1-3)]Gal(b1-3)GlcNAc(b1-2)Man(a1-3)[Fuc(a1-2)[Gal(a1-3)]Gal(b1-3)GlcNAc(b1-2)Man(a1-6)]Man(b1-4)GlcNAc(b1-4)[Fuc(a1-6)]GlcNAc
# Procedure, shortened: as §1
# [5] = biological target: Fuc(a1-2)[Gal(a1-3)]Gal(b1-4)GlcNAc
# Procedure, shortened: as §1
# [6] = biological target: Fuc(a1-2)[GalNAc(a1-3)]Gal(b1-3)GlcNAc(b1-2)Man(a1-3)[Fuc(a1-2)[GalNAc(a1-3)]Gal(b1-3)GlcNAc(b1-2)Man(a1-6)]Man(b1-4)GlcNAc(b1-4)[Fuc(a1-6)]GlcNAc
# Procedure, shortened: as §1
# [7] = biological target: Fuc(a1-2)[GalNAc(a1-3)]Gal(b1-4)GlcNAc(b1-2)Man(a1-3)[Fuc(a1-2)[GalNAc(a1-3)]Gal(b1-4)GlcNAc(b1-2)Man(a1-6)]Man(b1-4)GlcNAc(b1-4)GlcNAc
# Procedure, shortened: as §1
# [8] = biological target: Fuc(a1-2)[GalNAc(a1-3)]Gal(b1-4)[Fuc(a1-3)]GlcNAc
# Procedure, shortened: as §1
# [9] = biological target: Fuc(a1-3)[Gal(b1-4)]GlcNAc(b1-2)Man
# Procedure, shortened: as §1
# [10] = biological target: Fuc(a1-3)[Gal(b1-4)]GlcNAc(b1-6)[Gal(b1-3)GlcNAc(b1-3)]Gal(b1-4)Glc
# Procedure, shortened: as §1
# [11] = biological target: Gal(a1-3)Gal(b1-3)GlcNAc(b1-2)Man(a1-3)[Gal(a1-3)Gal(b1-3)GlcNAc(b1-2)Man(a1-6)]Man(b1-4)GlcNAc(b1-4)GlcNAc
# Procedure, shortened: as §1
# [12] = biological target: Gal(b1-3)GlcNAc(b1-2)Man(a1-3)[Gal(b1-3)GlcNAc(b1-2)Man(a1-6)]Man(b1-4)GlcNAc(b1-4)[Fuc(a1-6)]GlcNAc
# Procedure, shortened: as §1
# [13] = biological target: Gal(b1-3)GlcNAc(b1-3)Gal(b1-4)GlcNAc(b1-2)Man(a1-3)[Gal(b1-3)GlcNAc(b1-3)Gal(b1-4)GlcNAc(b1-2)Man(a1-6)]Man(b1-4)GlcNAc(b1-4)GlcNAc
# Procedure, shortened: as §1
# [14] = biological target: Gal(b1-3)GlcNAc(b1-6)[Gal(b1-3)]GalNAc
# Procedure, shortened: as §1
# [15] = biological target: Gal(b1-3)[Neu5Ac(a2-6)]GalNAc
# Procedure, shortened: as §1
# Gal(b1-4)Glc6S = biological target: Gal(b1-4)Glc6S
# Procedure, shortened: as §1
# [16] = biological target: Gal(b1-4)GlcNAc(b1-2)[Gal(b1-4)GlcNAc(b1-4)]Man(a1-3)[Gal(b1-4)GlcNAc(b1-2)[Gal(b1-4)GlcNAc(b1-6)]Man(a1-6)]Man(b1-4)GlcNAc(b1-4)GlcNAc
# Procedure, shortened: as §1
# [17] = biological target: Gal(b1-4)GlcNAc(b1-2)[Gal(b1-4)GlcNAc(b1-6)]Man(a1-6)[Gal(b1-4)GlcNAc(b1-2)Man(a1-3)]Man(b1-4)GlcNAc(b1-4)[Fuc(a1-6)]GlcNAc
# Procedure, shortened: as §1
# [18] = biological target: Gal(b1-4)GlcNAc(b1-3)Gal(b1-4)GlcNAc(b1-2)Man(a1-3)[Gal(b1-4)GlcNAc(b1-3)Gal(b1-4)GlcNAc(b1-2)Man(a1-6)]Man(b1-4)GlcNAc(b1-4)GlcNAc
# Procedure, shortened: as §1
# [19] = biological target: Gal(b1-4)GlcNAc(b1-3)Gal(b1-4)GlcNAc(b1-3)Gal(b1-4)GlcNAc(b1-2)Man(a1-3)[Gal(b1-4)GlcNAc(b1-3)Gal(b1-4)GlcNAc(b1-3)Gal(b1-4)GlcNAc(b1-2)Man(a1-6)]Man(b1-4)GlcNAc(b1-4)GlcNAc
# Procedure, shortened: as §1
# [20] = biological target: Gal(b1-4)GlcNAc(b1-3)Gal(b1-4)GlcNAc(b1-3)Gal(b1-4)GlcNAc(b1-2)Man(a1-3)[Gal(b1-4)GlcNAc(b1-3)Gal(b1-4)GlcNAc(b1-3)Gal(b1-4)GlcNAc(b1-2)Man(a1-6)]Man(b1-4)GlcNAc(b1-4)[Fuc(a1-6)]GlcNAc
# Procedure, shortened: as §1
# [21] = biological target: Gal(b1-4)GlcNAc(b1-3)Gal(b1-4)GlcNAc(b1-3)Gal(b1-4)GlcNAc(b1-3)Gal(b1-4)GlcNAc(b1-2)Man(a1-3)[Gal(b1-4)GlcNAc(b1-3)Gal(b1-4)GlcNAc(b1-3)Gal(b1-4)GlcNAc(b1-3)Gal(b1-4)GlcNAc(b1-2)Man(a1-6)]Man(b1-4)GlcNAc(b1-4)[Fuc(a1-6)]GlcNAc
# Procedure, shortened: as §1
# [22] = biological target: Gal(b1-4)GlcNAc(b1-3)Gal(b1-4)GlcNAc(b1-3)Gal(b1-4)GlcNAc(b1-3)Gal(b1-4)GlcNAc(b1-3)Gal(b1-4)GlcNAc(b1-2)Man(a1-3)[Gal(b1-4)GlcNAc(b1-3)Gal(b1-4)GlcNAc(b1-3)Gal(b1-4)GlcNAc(b1-3)Gal(b1-4)GlcNAc(b1-3)Gal(b1-4)GlcNAc(b1-2)Man(a1-6)]Man(b1-4)GlcNAc(b1-4)[Fuc(a1-6)]GlcNAc
# Procedure, shortened: as §1
# [23] = biological target: Gal(b1-4)GlcNAc(b1-3)Gal(b1-4)GlcNAc(b1-3)[Gal(b1-4)GlcNAc(b1-3)Gal(b1-4)GlcNAc(b1-6)]GalNAc
# Procedure, shortened: as §1
binder,measurement,setting,value
rCnSL-proB (Clitocybe nebularis) (protein) PTFSPIFALLAFLPFGTLASLLPQTQLVFRINPNLPGPNDVFVGYRGTNNVVGAIYERDGIKDTPMNNGADAELGPGSYITDDLFTAQIFASGSAGNNPGTTATVCKIYADGVQWRGAPKGYLPVLYFGNGQAAEQTRQTYLQGLDIPGTAIRFANLAKTPNQGPTAPRQMVVPSGGLQTLLKASCFPANHAALPQVLSYFNVRAALPPGWNIRTGPEFPNWTN,glycan array binding signal (z-score),[1],-0.282
same,glycan array binding signal (z-score),[2],3.69
same,glycan array binding signal (z-score),[3],0.251
same,glycan array binding signal (z-score),[4],0.259
same,glycan array binding signal (z-score),[5],-0.77
same,glycan array binding signal (z-score),[6],3.9
same,glycan array binding signal (z-score),[7],-0.08
same,glycan array binding signal (z-score),[8],-0.654
same,glycan array binding signal (z-score),[9],-0.565
same,glycan array binding signal (z-score),[10],-0.826
same,glycan array binding signal (z-score),[11],-0.093
same,glycan array binding signal (z-score),[12],-0.42
same,glycan array binding signal (z-score),[13],3.58
same,glycan array binding signal (z-score),[14],-0.511
same,glycan array binding signal (z-score),[15],0.089
same,glycan array binding signal (z-score),Gal(b1-4)Glc6S,-0.06
same,glycan array binding signal (z-score),[16],3.51
same,glycan array binding signal (z-score),[17],4.49
same,glycan array binding signal (z-score),[18],6.35
same,glycan array binding signal (z-score),[19],4.18
same,glycan array binding signal (z-score),[20],1.76
same,glycan array binding signal (z-score),[21],2.28
same,glycan array binding signal (z-score),[22],0.375
same,glycan array binding signal (z-score),[23],4.08

# Reference: the supplement of paper PMC8728848
